Assay outcomes (PubChem BioAssay)
Lmaj promast = Leishmania major promastigote growth inhibition; Leishmania major promastigotes, resazurin fluorescence viability; inhibition, % at 10 µM; 200,000 compounds, 9% hits; in the data active = inhibition above about 50%;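 also: promastigotes grown with compound for 44 hours at 28 °C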
Insulin prom inh = TRM-6 insulin promoter activity inhibition. 130,000 compounds, 0.9% hits. inhibition, % at 2 µM. TRM-6 cells (human fetal islet line), insulin promoter-eGFP reporter, imaging; reporter expression induced with tamoxifen. AID 1273;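 active = inhibition above the mean plus 3 SD, with well images judged a real hit on visual review, cut at about 60% in these data, passing the limit was not always enough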
HCT116 PTEN-null = suppresses growth of cells with PTEN deletion | HCT116 PTEN-null viability, CellTiter-Glo, 60 h; active compounds read low | viability, % at 10 µM | 140,000 compounds, 1.2% hits | AID 827;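 active = viability at or below a set limit, 4 SD under the median of all tested compounds, cut at about 3.7% in these data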;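 also: PTEN knockout HCT116 line with beta catenin targeted HCT116 as companion control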
ROMK mod = modulates human ROMK potassium channel activity | P48048 | 130,000 compounds, 2% hits | B-score at 10 µM | Tet-inducible ROMK, thallium flux fluorescence; actives lie on both sides | AID 1918;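 active = signal ratio slope over the read window, or its plate-corrected B-score, at least 3 SD from the plate mean, either direction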;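 also: B-score of the F/F0 ratio slope over 7 to 12 s after thallium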
Target sequence (P48048 whole entry, looked up): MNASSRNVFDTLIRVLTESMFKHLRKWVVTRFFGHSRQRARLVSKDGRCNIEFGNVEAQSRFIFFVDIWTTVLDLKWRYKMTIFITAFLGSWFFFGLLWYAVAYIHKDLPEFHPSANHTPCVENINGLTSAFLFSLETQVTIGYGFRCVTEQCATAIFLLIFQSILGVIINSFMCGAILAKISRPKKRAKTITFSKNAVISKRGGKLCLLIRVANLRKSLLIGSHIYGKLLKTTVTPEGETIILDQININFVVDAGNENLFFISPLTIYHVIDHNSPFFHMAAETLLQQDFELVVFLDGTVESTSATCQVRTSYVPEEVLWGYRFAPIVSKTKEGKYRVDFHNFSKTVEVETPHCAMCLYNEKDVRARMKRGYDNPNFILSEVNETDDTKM
HCT116 bCat-KO = beta-catenin-lacking colon tumor cell growth suppression; HCT116 beta-catenin knockout viability, CellTiter-Glo, 60 h; active compounds read low; viability, % at 10 µM; 140,000 compounds, 1.5% hits; AID 818;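 active = viability at or under a set limit, the compound median less 4 SD, cut at about 6% in these data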;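 also: 0% = Hyamine 1622 control at 20 µM and 100% = untreated cell control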
p97 ATPase inh = human p97 ATPase inhibition | 220,000 compounds, 0.42% hits | recombinant p97 ATPase, Kinase-Glo ATP luminescence, 3 h | inhibition, % at 8 µM | AID 1481 | P55072; in the data active = inhibition above about 15%;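 also: 0% = DMSO vehicle and 100% = wells lacking enzyme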
* = called active by the depositor; · = not tested or not shown. Most compounds without a hit are left out; they make up all but 10% or so of the library.

SMILES	Lmaj promast	Insulin prom inh	HCT116 PTEN-null	ROMK mod	HCT116 bCat-KO	p97 ATPase inh
CN(C)CCCCOc1cccc(Br)c1	7	32	94	·	94	-2
CCCCC[n+]1ccn(C2=C([O-])c3ccccc3C(=O)/C2=N\S(=O)(=O)c2ccc(Br)cc2)c1	·	·	·	·	·	5
O=C(O)CCC(=O)c1cccc2ccccc12	-7	17	95	0.7	94	-1
COc1nccnc1NS(=O)(=O)c1ccc(N=Cc2c(C)[nH]n(-c3ccccc3)c2=O)cc1	23	14	87	-0.4	80	-2
C/C(=C\C(=O)C(F)(F)F)Nc1ccc(C(F)(F)F)cc1	-5	41	88	·	95	3
C(#CCN1CCOCC1)COC(c1ccccc1)c1ccccc1	17	-188	88	·	105	-3
O=C(NCc1n[nH]c(=S)n1-c1ccc(F)cc1)c1ccco1	-5	-157	102	0.61	93	7
CCOC(=O)C1(CCCc2ccccc2)CCN(C2CCSCC2)CC1	85*	24	·	-2.6	·	-1
CC(C)n1nc(C(=O)Nc2ccccc2N2CCOCC2)c2ccccc2c1=O	87*	-41	46	·	70	2
CC1(C)CC(NC(=O)c2sc3cc(Cl)ccc3c2Cl)CC(C)(C)N1	101*	·	·	-1.2	·	-3
CC(C(=O)NCC1CCCO1)n1cccc1C(=O)c1ccccc1 (stereo unspecified)	-2	·	91	·	96	6
CC1CCN(C(=O)CNS(=O)(=O)c2ccc(Br)s2)CC1	-2	8	96	-0.63	97	-2
COc1cccc(NC=C2C(=O)OC3(CCCCC3)OC2=O)c1	-8	16	103	-0.66	103	6
CCC(C)(C)n1nnnc1C(c1cc2cccc(C)c2[nH]c1=O)N1CCCC1 (stereo unspecified)	1	25	94	·	88	-1
CCN(CC)CCCNC(=O)CSc1nc2c(c(C(F)(F)F)n1)CCc1ccccc1-2	60*	·	·	-1	·	-2
COc1ccc(/C=C/CN2CCN(CCc3ccccc3)C(CCO)C2)cc1 (stereo unspecified)	90*	·	·	-2.7	·	0
CCOC(=O)c1cccc(NC(=O)CN(c2ccc(C)cc2)S(=O)(=O)c2c(C)n[nH]c2C)c1	8	·	98	·	104	2
CN(CC(O)COc1c(F)cc(Br)cc1F)C1CCCCC1 (stereo unspecified)	84*	-13	89	-0.17	94	-6
Cc1ccc(CCNC(=O)CNC(=O)c2cccs2)cc1	9	·	·	-0.62	·	-3
CCOC(=O)c1c(C)nc2sc3c(=O)n(-c4ccc(OC)cc4)cnc3c2c1-c1ccc(OC)cc1	5	-4	75	·	93	2
Cc1ccc(N2C(=O)[C@@H]3C(c4cccnc4)=NO[C@@H]3C2=O)c(C)c1	·	·	·	·	·	4
COc1cc(N=C2C(=O)N3c4c(cccc42)C(C)=CC3(C)C)cc(OC)c1	61*	21	11	-0.099	12	6
COc1ccccc1N1CCN(S(=O)(=O)c2ccc3c4c(cccc24)C(=O)N3C)CC1	9	-7	80	·	95	0
O=C1COc2ccc(C(=O)COC(=O)c3cnc(Cl)c(Cl)c3)cc2N1	-16	·	·	-1	·	4
Cn1cc([N+](=O)[O-])c(C(=O)Nc2ccc(C3CCCCC3)cc2)n1	-1	·	·	-0.41	·	3
SMILES	Lmaj promast	Insulin prom inh	HCT116 PTEN-null	ROMK mod	HCT116 bCat-KO	p97 ATPase inh
COc1ccccc1N1CCN(Cc2cc(Br)c(O)c3ncccc23)CC1	100*	·	2.1*	·	2.2*	-1
CC(=O)Nc1ccc(NC(=O)CCSCCc2ccccn2)cc1	-6	-6	·	0.46	·	3
C1CCC(n2nnnc2CN2CCN(C3CCCC3)CC2)CC1	90*	·	98	·	98	-3
O=C(c1ccc(-n2cccc2)cc1)N1CCN(Cc2ccccc2)CC1	75*	-32	82	·	91	-2
CCOC(=O)c1c(NC(=O)CSc2nnnn2C)sc(CC)c1C	9	31	86	·	101	-2
CC(O)CNC(=O)Cc1cc(=O)[nH]c(=O)[nH]1 (stereo unspecified)	·	·	·	·	·	1
S=C(NC1CCCCC1)NC1CC2CCC(C1)N2Cc1ccccc1 (stereo unspecified)	90*	8	·	-2.4	·	2
CCN/N=C(\Cc1nc2ccccc2[nH]1)c1ccccc1	75*	·	·	0.52	·	3
S=C(Nc1ccccc1Oc1ccccc1)NC1CCCC1	61*	·	·	-0.7	·	2
COC(=O)CCCC(=O)N1CCOCCN(C(=O)CCCC(=O)OC)CCOCC1	-4	-11	95	-0.068	91	0
CC(=O)NS(=O)(=O)c1ccc(NC(=O)COc2ccc(C(=O)c3ccccc3)cc2)cc1	-1	29	100	·	97	4
Cc1ccc(C)c(S(=O)(=O)N2CCCOC2CNC(=O)C(=O)NCCC2=CCCCC2)c1 (stereo unspecified)	2	-6	70	-0.71	66	1
CN(C)c1ccc(CNCCC2CCOC(C)(C)C2)cc1 (stereo unspecified)	94*	-21	88	·	94	5
CCOC(=O)C1CCCN(CCC(=O)Nc2cc(C)ccc2C)C1 (stereo unspecified)	-6	·	·	0.0074	·	4
OCCC1CN(Cc2ccc(C(F)(F)F)cc2)CCN1Cc1ccccc1 (stereo unspecified)	49	·	·	-0.37	·	-1
O=C(Nc1ccccc1)N1CCN(S(=O)(=O)c2ccccc2)CC1	11	·	·	0.19	·	-3
CC(C)C(=O)NNS(=O)(=O)c1ccccc1[N+](=O)[O-]	54*	3	82	0.25	86	-1
N#C/C(=N\Nc1ccc(F)cc1)C(=N)N1CCCCCC1	49	18	·	-0.26	·	-5
CCSc1nnc(NC(=O)c2ccccc2)s1	-4	-21	103	1.5	100	1
CCOC(=O)c1c(NC(=O)c2ccccc2)sc2c(O)c(CN(CC)CC)ccc12	100*	·	88	-0.079	90	7
CSCCC(NS(=O)(=O)c1ccc(Cl)cc1)C(=O)OCC(=O)c1ccc(F)cc1 (stereo unspecified)	-6	30	91	-0.23	89	0
CC(C)NC(=S)N/N=C/C1=CCC2CC1C2(C)C (stereo unspecified)	100*	·	60	-0.054	65	-7
CCNc1nc(SCCOc2ccc(Cl)cc2Cl)nc(N(C)C)n1	56*	-41	·	-0.039	·	2
COc1ccc(Cl)cc1NC(=O)CCN1CCN(C)CC1	0	-19	98	0.0079	88	-2
O=C(Nc1ccccc1)c1nnsc1S(=O)c1ccc(Cl)cc1 (stereo unspecified)	29	28	2.2*	·	7	6
C=CCNC(=O)COC(=O)c1cc(S(=O)(=O)N2CCOCC2)ccc1N1CCCCC1	-6	-14	104	0.28	98	2
COc1ccc([N+](=O)[O-])cc1NC(=O)c1ccco1	6	·	·	0.63	·	5
COCc1nnc(NC(=O)c2ccc(S(=O)(=O)N3CCCc4ccccc43)cc2)o1	1	·	·	0.72	·	3
CC(C)(C)NC(=O)COc1ccc(CNCCc2ccccc2)cc1	87*	·	·	0.055	·	3
